DT40 TDP1 no CPT: qHTS for Inhibitors of human tyrosyl-DNA phosphodiesterase 1 (TDP1): qHTS in cells in absence of CPT; DT40 Tdp1-/- hTDP1 cells, no CPT, ATP luminescence, 48 h; Potency, µM (top dose mostly 46.2 µM), for inactives: at the highest dose activity change, negative = growth inhibition, most hits filed as inhibitors; 420,000 tested, 15% active; further: on the % scale 0 is the no-effect control and ±100 the full control effect; nearly all actives have a fitted effect of over 55% in size
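Compound effects on proliferation are scored in DT40 Tdp1-/-;hTDP1 cells in the absence of CPT. ATP levels (CellTiter-Glo luminescence) are recorded after a ≥48 hr, 37 °C incubation.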
TDP1 block: qHTS Assay for Inhibitors of Tyrosyl-DNA Phosphodiesterase (TDP1) | recombinant TDP1, AlphaScreen DNA substrate cleavage | Potency, µM (top dose mostly 130 µM), for inactives: at the top dose activity change, negative = inhibition, usual class: inhibitors | 350,000 tested, 0.28% active | Tyrosyl-DNA phosphodiesterase 1 (Homo sapiens), Q9NUW8; further: on the % scale 0 is the no-effect control and ±100 the full control effect; nearly all actives have a fitted effect of over 40% in size
Target sequence (Q9NUW8 whole entry, looked up): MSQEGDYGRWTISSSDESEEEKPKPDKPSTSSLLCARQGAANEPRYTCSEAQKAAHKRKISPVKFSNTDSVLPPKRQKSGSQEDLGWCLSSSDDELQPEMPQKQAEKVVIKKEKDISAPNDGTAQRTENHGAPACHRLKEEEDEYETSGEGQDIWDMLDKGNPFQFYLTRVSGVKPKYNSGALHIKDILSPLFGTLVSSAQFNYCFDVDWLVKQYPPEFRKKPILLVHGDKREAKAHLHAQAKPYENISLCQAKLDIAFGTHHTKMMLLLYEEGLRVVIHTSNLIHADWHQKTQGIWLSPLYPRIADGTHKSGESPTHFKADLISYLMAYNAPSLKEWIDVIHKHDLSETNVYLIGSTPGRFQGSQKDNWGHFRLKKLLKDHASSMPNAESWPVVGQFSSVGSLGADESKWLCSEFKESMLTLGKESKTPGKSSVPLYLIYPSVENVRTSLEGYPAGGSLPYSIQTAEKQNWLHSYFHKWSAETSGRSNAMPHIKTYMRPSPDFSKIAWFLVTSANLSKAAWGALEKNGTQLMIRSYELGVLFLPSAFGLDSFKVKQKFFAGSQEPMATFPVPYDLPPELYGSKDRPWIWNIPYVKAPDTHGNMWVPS
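AlphaScreen read-out: signal falls as enzyme removes the 3' tyrosine-FITC from a 5'-biotinylated DNA oligo (15 nM, 5 min, RT). Enzyme was E. coli-made recombinant Tdp1 at 1 nM, exposed to compound for 15 min beforehand; beads 10 ug/ml, 10 min.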
DT40 TDP1 CPT: qHTS for Inhibitors of human tyrosyl-DNA phosphodiesterase 1 (TDP1): qHTS in cells in presence of CPT | chicken DT40 Tdp1-/-;hTDP1 cells + 20 nM CPT, ATP luminescence, 48 h | Potency, µM (highest dose often 46.2 µM), for the others: top-dose activity change, negative = growth inhibition, actives largely listed as inhibitors | 420,000 tested, 12% active | AID 686979, 2013; further: on the % scale 0 is the no-effect control and ±100 the full control effect; nearly all actives have a fitted effect of over 55% in size
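Chicken DT40 Tdp1-/- cells complemented with human TDP1, 400 cells/well, exposed to compounds plus 20 nM camptothecin for at least 48 h at 37 C; viability read as ATP content by CellTiter-Glo luminescence.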
ClpP mod: qHTS Assay for Activators of ClpP | purified B. subtilis ClpP, FRET peptide cleavage, 20 min | AID 651965, 2013 | 340,000 tested, 1.9% active | Potency, µM (titrated, usually from 57.5 µM), without a hit: top-dose activity change, negative = active; active means well fitted falling curve with a large enough effect; inconclusive means small, poorly fitted or top-dose-only effect; inactive means no such curve, though single readings can be large or run the other way; further: the source files actives as falling curves though it sought activators and does not explain the sign; nearly all actives have a fitted effect of over 65% in size
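FRET quenching reversal measured ClpP activation: 10 microg/mL B. subtilis ClpP at pH 8 with the FRET-FV decapeptide, read at 430 nm after 320 nm excitation. The 20-min minus 0-min signal was scaled between DMSO/no-enzyme wells and ADEP (5.8 microM final).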
An asterisk follows results filed as active; ? = inconclusive; · = not tested or not shown; [ ] = remark or other dose. Hits are enriched below; roughly 17% of the tested compounds scored in any of these assays. Unless noted, the call rests on the fitted dose curve; in most records, active means well fitted curve in the direction sought with a large enough effect; inconclusive means small, poorly fitted or top-dose-only effect, or another doubt; inactive means no such curve, though single readings can be large; an effect the other way counts as inactive or inconclusive. Potency means the concentration at half of the fitted maximal effect.

SMILES | DT40 TDP1 no CPT | TDP1 block | DT40 TDP1 CPT | ClpP mod
Clc1ccccc1-c1nn2c(-c3ccncc3)nnc2s1 | 23.1µM* | -3.3% | 16.4µM* | -0.9%
COC(=O)[C@]12CCCCC=C1N(Cc1cccc3ccccc13)C(=O)[C@H](CC(=O)NCC1CCCCC1)C2 | 18.4µM* | · | ? | -0.1%
CCn1c2ccc(OC)cc2c2nc3ccccc3nc21 | 11.6µM* | 0.0% | ? | -5.0%
CCCCOCCCNC(=O)C[C@@H]1C[C@@]2(C(=O)OC)CC(C)(C)CC=C2N(Cc2cccc3ccccc23)C1=O | ? | · | ? | -0.3%
COc1cccc(C(=O)NCC(C)(C)SCc2ccc(F)cc2)c1 | ? | · | ? | 1.1%
CCOC(=O)C(C)Oc1cccc2c(=O)n(CC(=O)NCc3ccccc3)ccc12 (stereo not given) | 0.92µM* | · | 0.581µM* | ·
Cc1ccc(N2C(=O)CC(Sc3cccs3)C2=O)cc1 (stereo not given) | 5.8µM* | 8.6% | 16.4µM* | -3.3%
CCOc1ccc2nc(NC(=O)C3CCN(S(=O)(=O)c4cnc[nH]4)CC3)sc2c1 | -26.1% | 3.7% | -18.6% | -2.7%
CCc1ccc(S(=O)(=O)c2nnn3c2nc(Nc2cc(OC)ccc2OC)c2sccc23)cc1 | -10.7% | -2.6% | -12.4% | ?
c1ccc(CNc2nc(NCC3CC3)nc3cc(-c4ccccc4)sc23)cc1 | 10.3µM* | · | 9.2µM* | ?
C/C(=N\NC(=O)c1cc(-c2cccs2)nc2ccccc12)c1ccccn1 | 0.731µM* | 7.7% | 0.651µM* | 4.4%
CCC(C)(C)C1CCc2nc3ccccc3c(C(=O)OC(C)C(=O)Nc3c(C)n(C)n(-c4ccccc4)c3=O)c2C1 (stereo not given) | ? | -2.7% | 23.1µM* | 1.5%
CCOC(=O)C1CCCN(CCc2ccccc2)C1 (stereo not given) | -4.2% | · | -5.9% | 1.5%
Nc1nc(NCc2ccco2)nc(N2CCN(Cc3ccccc3)CC2)c1[N+](=O)[O-] | 18.4µM* | 7.1% | ? | ·
Cc1cnc(-n2ncc(C(=O)NCCc3cccnc3)c2C)nc1-c1ccc(F)cc1 | ? | · | -6.9%[9.04 µM] | ·
CCOC1=C2CN(S(=O)(=O)c3ccc(C)cc3)C(c3ccc(CC)cc3)CC2N(S(=O)(=O)c2ccc(C)cc2)C(c2ccc(CC)cc2)C1 (stereo not given) | 2.06µM* | · | 3.66µM* | 0.1%
O=C(NC(=S)NC1CC1)c1cccnc1 | -0.9% | -3.1% | -0.7% | -2.2%
CN1OC[C@@H]2CN(Cc3ccccc3)[C@H](c3cccc(N4CCOCC4)c3)C[C@@H]21 | 6.3% | · | -7.8% | -1.1%
CC(C)(C)c1ccc(C(=O)Nc2c(C(=O)c3ccc(F)cc3)oc3ccccc23)cc1 | · | -5.3% | · | -1.7%
CCOC(=O)C1CCN(c2nc3c(S(=O)(=O)c4ccccc4)nnn3c3ccsc23)CC1 | 20.6µM* | 2.6% | 14.6µM* | -87.6%
CC(C)CNC(=O)c1cc(S(=O)(=O)N2CCOCC2)ccc1N1CCCC1 | 5.5% | 0.5% | 1.1% | -2.3%
CC1(C)CC(=O)C2=C(C1)Nc1nc(SCCN3CCOCC3)[nH]c(=O)c1C2c1cccs1 (stereo not given) | -1.3% | 0.0% | -4.0% | 31.6µM*
O[C@H]1CN(CC2CCCCC2)[C@@H](c2ccc(Cl)cc2)C[C@@H]1n1cc(C2CC2)nn1 | ? | · | ? | -1.9%
Cc1cc(Nc2nc3ccccc3nc2Cl)n(-c2ccccc2)n1 | 16.4µM* | -2.6% | 18.4µM* | -1.6%
Cc1c(C(=O)NCc2cccc(Cl)c2)sc(=O)n1Cc1ccc(F)cc1 | ? | · | ? | -1.4%
CCC(C(=O)OCC(=O)Nc1ccc(OC)cc1OC)c1ccccc1 (stereo not given) | -18.5% | 0.0% | 26.2% | ·
Cc1ccc(NC(=O)CSc2ccc(Br)cc2)cc1S(=O)(=O)N1CCOCC1 | 25.9µM* | · | 18.4µM* | ·
CC[C@@H](C)[C@H]1O[C@]2(CC[C@@H]1C)C[C@@H]1C[C@@H](C/C=C(\C)[C@@H](O[C@H]3C[C@H](OC)[C@@H](O[C@H]4C[C@H](OC)[C@@H](O)[C@H](C)O4)[C@H](C)O3)[C@@H](C)/C=C/C=C3\CO[C@@H]4[C@H](O)C(C)=C[C@@H](C(=O)O1)[C@]34O)O2 | · | 13.5%[56.1 µM] | · | ·
O=C(CN1CCN(c2ccccc2O)CC1)Nc1ccnn1C1CCCC1 | 20.6µM* | -0.1%[56.1 µM] | 20.6µM* | -1.5%
CCN(C(=O)COC(=O)/C=C/c1ccco1)c1c(N)n(Cc2ccccc2)c(=O)[nH]c1=O | -9.0% | · | -1.4% | -3.7%

Screening data (PubChem)
